Test results from PMC4336329 (PLoS ONE, 2015).
The campaign covered roughly 310,000 compounds. About 14,000 (4.5%) showed an effect of 50% or more. The effect is printed as a negative number. The full list was thinned out, with strong results kept by preference.

target: human ether-à-go-go-related gene (hERG) potassium channel (human, UniProt Q12809); experiment: primary screen, population patch clamp on CHO cells stably expressing hERG; higher = less effect of the substance
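Also: peak tail current of the secondary pulse compared with the same well before compound.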

Sequence of human ether-à-go-go-related gene (hERG) potassium channel (Q12809 whole entry, looked up): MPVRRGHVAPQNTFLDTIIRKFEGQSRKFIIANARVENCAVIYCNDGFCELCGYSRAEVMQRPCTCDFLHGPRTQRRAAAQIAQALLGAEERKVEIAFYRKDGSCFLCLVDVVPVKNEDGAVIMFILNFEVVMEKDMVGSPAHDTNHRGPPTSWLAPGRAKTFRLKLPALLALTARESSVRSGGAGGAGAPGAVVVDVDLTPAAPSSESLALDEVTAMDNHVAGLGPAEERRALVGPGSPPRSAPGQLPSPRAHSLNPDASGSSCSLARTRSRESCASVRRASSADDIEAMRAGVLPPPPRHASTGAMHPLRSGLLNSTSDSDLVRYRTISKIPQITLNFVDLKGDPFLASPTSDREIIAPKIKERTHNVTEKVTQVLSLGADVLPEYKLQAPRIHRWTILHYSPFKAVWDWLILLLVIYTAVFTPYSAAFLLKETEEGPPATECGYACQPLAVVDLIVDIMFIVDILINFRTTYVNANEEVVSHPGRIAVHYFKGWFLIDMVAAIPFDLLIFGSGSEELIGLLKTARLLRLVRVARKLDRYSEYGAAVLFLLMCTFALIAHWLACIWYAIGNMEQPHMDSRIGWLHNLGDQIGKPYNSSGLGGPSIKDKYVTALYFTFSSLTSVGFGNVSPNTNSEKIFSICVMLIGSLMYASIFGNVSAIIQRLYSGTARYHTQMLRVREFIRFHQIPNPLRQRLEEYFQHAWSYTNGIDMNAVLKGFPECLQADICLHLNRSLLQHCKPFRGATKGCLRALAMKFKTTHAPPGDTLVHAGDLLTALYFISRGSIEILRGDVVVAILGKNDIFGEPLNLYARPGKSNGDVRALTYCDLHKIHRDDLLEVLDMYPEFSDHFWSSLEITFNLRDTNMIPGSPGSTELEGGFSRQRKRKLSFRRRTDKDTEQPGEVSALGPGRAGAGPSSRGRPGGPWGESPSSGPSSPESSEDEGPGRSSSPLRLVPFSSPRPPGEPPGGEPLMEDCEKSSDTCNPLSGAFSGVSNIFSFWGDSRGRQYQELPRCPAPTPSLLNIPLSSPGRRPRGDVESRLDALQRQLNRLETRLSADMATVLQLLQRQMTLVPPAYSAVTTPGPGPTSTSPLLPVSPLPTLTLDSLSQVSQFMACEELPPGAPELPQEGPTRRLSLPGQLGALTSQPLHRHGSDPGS

Going from COc1ccc(CCNC(=O)C2CCC(=O)N2CCc2ccccc2)cc1OC (stereo not shown) to COc1cc(NC(=O)C2CCCO2)c(OC)cc1NC(=O)c1ccccc1 (stereo not shown), the “hERG current change (%, negative = inhibition) at 10uM” value falls from 12.4% to 8.17%.

Going from O=c1nc2n(c3ccc([N+](=O)[O-])cc13)CCCCC2 to COc1ccc(OC)c(CNc2ccc([N+](=O)[O-])cc2C)c1, the “hERG current change (%, negative = inhibition) at 10uM” value rises from -15.4% to 3.55%.

First: COCc1cc(=O)[nH]c(Nc2nc(C)c3cc(OC)ccc3n2)n1
Second: CCc1ccc2nc(Nc3nc(COC)cc(=O)[nH]3)nc(C)c2c1
The “hERG current change (%, negative = inhibition) at 10uM” value of the first is higher: 7.05% for the first, -73.3% for the second.

Going from COCc1cc(=O)[nH]c(Nc2nc(C)c3ccccc3n2)n1 to Cc1cc(C)n2nc(CCc3ccccc3)nc2n1, the “hERG current change (%, negative = inhibition) at 10uM” value falls from -8.74% to -12.8%.

Going from CCC(=O)Nc1ccc(C(=O)Nc2ccc(OC)cc2[N+](=O)[O-])cc1 to CCOc1ccc(N/C=C/C(=O)c2ccc(OC)cc2)c([N+](=O)[O-])c1, the “hERG current change (%, negative = inhibition) at 10uM” value rises from 13.7% to 24.5%.

Compared with FC(F)(F)c1cccc(Cc2noc(CN3CCCCC3c3ccccn3)n2)c1 (stereo not shown), Cc1cccc(CN2CCC(n3nccc3NC(=O)c3ccccc3C)CC2)n1 is lower in “hERG current change (%, negative = inhibition) at 10uM” value: -8.11% for the first, -19.9% for the second.

Compared with Cc1ncc(CN2CCC(n3nccc3NC(=O)c3ccccc3)CC2)s1, COc1ccccc1C(=O)Nc1ccnn1C1CCN(Cc2cnc(N(C)C)s2)CC1 is lower in “hERG current change (%, negative = inhibition) at 10uM” value: -19% for the first, -65% for the second.

First: Cc1cc(CN2CCC(n3nccc3NC(=O)c3ccccc3Cl)CC2)cc(C)c1O
Second: Cc1cc(C)c(CN2CCC(n3nccc3NC(=O)c3ccccc3Cl)CC2)cc1C
The “hERG current change (%, negative = inhibition) at 10uM” value of the first is lower: -74.2% for the first, -50.8% for the second.

First: Cc1ccccc1C(=O)Nc1ccnn1C1CCN(Cc2cccnc2)CC1
Second: O=C(Nc1ccnn1C1CCN(Cc2cccnc2)CC1)c1ccccc1Cl
The “hERG current change (%, negative = inhibition) at 10uM” value of the first is lower: -77.4% for the first, -37.1% for the second.

Compared with COc1ccccc1CN1CCC(n2nccc2NC(=O)c2ccccc2Cl)CC1, O=C(Nc1ccnn1C1CCN(Cc2ccccc2)CC1)c1ccccc1Cl is higher in “hERG current change (%, negative = inhibition) at 10uM” value: -76.2% for the first, -76.1% for the second.

Going from COc1cccc(OC)c1OC(=O)/C=C/c1ccc(C)o1 to CCOC(=O)C1CCCN(C(=O)c2ccc3nc(-c4cccc(OC)c4)oc3c2)C1 (stereo not shown), the “hERG current change (%, negative = inhibition) at 10uM” value falls from 6.2% to -28.6%.

Compared with CC(C)(C)C(=O)NCCCNc1ccc([N+](=O)[O-])cc1, CC(C)(C)c1ccc(C(=O)NCCC(=O)NCc2ccco2)cc1 is lower in “hERG current change (%, negative = inhibition) at 10uM” value: -24.7% for the first, -36.1% for the second.

Compared with O=C(O)CCC(=O)NC1CCCCC1, CC(=O)c1cccc(NC(=O)N2C3CCCC2CC(NC(=O)C2CC2)C3)c1 (stereo not shown) is higher in “hERG current change (%, negative = inhibition) at 10uM” value: 6.89% for the first, 17.2% for the second.

Going from COc1ccc(/C=C/c2nc(-c3ccccc3O)n(-c3ccccc3)n2)cc1 to c1ccc(-c2cnc(-c3ccccc3)nc2)cc1, the “hERG current change (%, negative = inhibition) at 10uM” value rises from -2.17% to 13.4%.

Going from Cc1ccccc1C(=O)Nc1ccnn1C1CCN(Cc2ccncc2)CC1 to Cc1ccccc1C(=O)Nc1ccnn1C1CCN(Cc2ccccn2)CC1, the “hERG current change (%, negative = inhibition) at 10uM” value rises from -45.1% to -33.9%.

First: O=C(Nc1ccnn1C1CCN(C2CCC2)CC1)c1ccccc1Cl
Second: O=C(Nc1ccnn1C1CCN(C2CCCC2)CC1)c1ccccc1Cl
The “hERG current change (%, negative = inhibition) at 10uM” value of the first is lower: -63.6% for the first, -45% for the second.

Compared with CCc1ccc(CN2CCC(n3nccc3NC(=O)c3ccccc3C)CC2)cc1, CCc1ccc(CN2CCC(n3nccc3NC(=O)c3ccccc3Cl)CC2)cc1 is lower in “hERG current change (%, negative = inhibition) at 10uM” value: -76.2% for the first, -84.4% for the second.

Going from O=C(Nc1ccnn1C1CCN(C2CCC2)CC1)c1ccccc1 to CCN1CCC(n2nccc2NC(=O)c2ccccc2Cl)CC1, the “hERG current change (%, negative = inhibition) at 10uM” value falls from -0.539% to -21%.

First: C=CCN1C(=O)C(C)(C)Nc2ccccc21
Second: O=C1Nc2ccccc2/C1=C/c1ccccc1F
The “hERG current change (%, negative = inhibition) at 10uM” value of the first is lower: 6.7% for the first, 26.3% for the second.

Compared with O=C(c1cccnc1Cl)N(Cc1ccccc1)Cc1ccccc1, COc1ccccc1C(=O)Nc1ccnn1C1CCN(Cc2ccccc2OCCO)CC1 is lower in “hERG current change (%, negative = inhibition) at 10uM” value: -17.7% for the first, -78.7% for the second.

Going from CC(=O)Nc1ccc(-c2csc(-c3cccnc3)n2)cc1 to O=C(Cc1cccs1)N1CCN(c2nc(-c3ccc(Cl)cc3)cs2)CC1, the “hERG current change (%, negative = inhibition) at 10uM” value falls from 3.98% to -8.73%.

Compared with CC(=O)OC[C@H]1O[C@@H](Sc2cccc3cccnc23)[C@H](OC(C)=O)[C@@H](OC(C)=O)[C@@H]1OC(C)=O, COC(C(=O)Nc1ccnn1C1CCN(Cc2nccs2)CC1)c1ccccc1 (stereo not shown) is higher in “hERG current change (%, negative = inhibition) at 10uM” value: -11.4% for the first, 0.847% for the second.

Compared with CCCN(C#N)c1nc(NCC)nc(NC(C)C)n1, CCCN(Cc1cc2ccc(C)cc2[nH]c1=O)S(=O)(=O)c1ccccc1 is higher in “hERG current change (%, negative = inhibition) at 10uM” value: -10.2% for the first, 6.34% for the second.

First: O=C1CN(CC(=O)Nc2ccc(Cl)cc2)CCN1
Second: O=S(=O)(c1cc(Cl)ccc1Cl)N1CCN(Cc2ccco2)CC1
The “hERG current change (%, negative = inhibition) at 10uM” value of the first is higher: -4.87% for the first, -54.1% for the second.

Going from COC(C(=O)Nc1ccnn1C1CCN(Cc2ccc(C)s2)CC1)c1ccccc1 (stereo not shown) to COC(C(=O)Nc1ccnn1C1CCN(Cc2ccc(Cl)s2)CC1)c1ccccc1 (stereo not shown), the “hERG current change (%, negative = inhibition) at 10uM” value rises from -50.8% to -5.29%.

Going from CSc1ccc(CN2CCC(n3nccc3NC(=O)c3ccccc3C)CC2)cc1 to Br.O=C(c1ccc(Br)cc1)c1sc(N2CCOCC2)nc1-c1ccccc1, the “hERG current change (%, negative = inhibition) at 10uM” value rises from -75% to -1.44%.

Compared with Cc1cc(OCC(=O)Nc2cccnc2)c2c(C)cc(=O)oc2c1, Cc1cc(C)cc(N(CCC#N)C(=O)COC(=O)CCc2c[nH]c3ccccc23)c1 is lower in “hERG current change (%, negative = inhibition) at 10uM” value: 4.24% for the first, -32.6% for the second.

Going from CC(O)C(O)C(O)C(O)C1NCCS1 (stereo not shown) to Cc1ccc(S(=O)(=O)N2CCN(Cc3ccco3)CC2)c(C)c1, the “hERG current change (%, negative = inhibition) at 10uM” value falls from 6.81% to -35.6%.

Compared with O=C(NCCc1c[nH]c2ccccc12)OCCSS(=O)(=O)[O-].[Na+], O=C(c1ccco1)N1CCN(S(=O)(=O)c2cc(Cl)ccc2Cl)CC1 is lower in “hERG current change (%, negative = inhibition) at 10uM” value: 9.49% for the first, -21.5% for the second.
